# In PubChem BioAssay (NCATS):
# Records with an inconclusive call do not appear. The source made the active and inactive calls. Unless noted, calls follow the shape of the dose curve; as a rule, active = well fitted inhibition curve with a large enough effect; inconclusive = small, poorly fitted or top-dose-only effect; inactive = no such curve, though single readings can be large or run the other way.
# System: not listed separately
# Test: S16 Schwann cell PMP22 intronic element beta-lactamase assay (AID 624044; calls by dose curve; also: nearly all actives have a fitted effect of over 15% in size;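 as to ratio activity, negative = inhibition: 0% = DMSO and -100% = potassium clavulanate positive control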)
# Settings: S16 rat Schwann cells, PMP22 element beta-lactamase FRET, 24 h; ratio activity, negative = inhibition: at 38.3 µM (top of the series)
# Procedure, shortened: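 Rat S16 Schwann cells with beta-Lac driven by a PMP22 intronic element, compound-treated 24 h at 37 °C. LiveBLAzer FRET B/G read: 460 nm normalized to potassium clavulanate vs DMSO; 535 nm FRET as viability; concentration-effect curves classified.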
# Potency is read from the fitted curve at half-maximal effect.
SMILES,Potency,"ratio activity, negative = inhibition"
C[C@]12O[C@H](C[C@]1(O)CO)n1c3ccccc3c3c4c(c5c6ccccc6n2c5c31)CNC4=O,7.07 µM (active),–
CC1(Cn2ccnn2)[C@H](C(=O)O)N2C(=O)C[C@H]2S1(=O)=O (stereo partly drawn),12.6 µM (active),–
COc1cc(-c2ccc(-[n+]3nc(-c4ccccc4)nn3-c3ccc([N+](=O)[O-])cc3)c(OC)c2)ccc1-[n+]1nc(-c2ccccc2)nn1-c1ccc([N+](=O)[O-])cc1,25.1 µM (active),–
C[C@H](CCCC(C)(C)O)[C@H]1CC[C@H]2[C@@H]3CC=C4C[C@@H](O)CC[C@]4(C)[C@H]3CC[C@]12C,–,1.58% (inactive)
NC(C(=O)O)[C@@H]1CC(Cl)=NO1 (stereo partly drawn),19.9 µM (active),–

# Molecular target: Tumor susceptibility gene 101 protein (Homo sapiens) (UniProt Q99816)
# Test: qHTS Assay for Iinhibitors of HIV-1 Budding by Blocking the Interaction of PTAP/TSG101: Hit Validation (AID 651600); also: nearly all actives have a fitted effect of over 70% in size; as to activity change, negative = inhibition: % is scaled to controls: 0 for no effect and ±100 for the full control effect
# Settings: PTAP peptide/TSG101 UEV interaction, biochemical assay; series mostly up to 57.5 µM; activity change, negative = inhibition: at the top concentration
# Procedure, shortened: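 Displacement of a FITC-labeled PTAP-motif peptide (50 nM) from the Tsg101 binding domain (10 uM) was monitored by fluorescence polarization after a 20 min room-temperature incubation.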
# Sequence of Tumor susceptibility gene 101 protein (Homo sapiens) (Q99816 whole entry, looked up): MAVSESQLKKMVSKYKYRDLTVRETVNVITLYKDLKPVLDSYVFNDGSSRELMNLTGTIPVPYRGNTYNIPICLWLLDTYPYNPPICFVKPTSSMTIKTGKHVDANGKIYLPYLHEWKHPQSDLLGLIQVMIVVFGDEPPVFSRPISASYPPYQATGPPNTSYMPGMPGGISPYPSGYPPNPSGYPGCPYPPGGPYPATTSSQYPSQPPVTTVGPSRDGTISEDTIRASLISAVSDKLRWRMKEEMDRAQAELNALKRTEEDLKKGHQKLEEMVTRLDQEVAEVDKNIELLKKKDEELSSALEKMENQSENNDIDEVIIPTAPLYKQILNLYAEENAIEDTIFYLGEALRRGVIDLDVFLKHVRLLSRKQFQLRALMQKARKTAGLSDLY
SMILES,Potency,"activity change, negative = inhibition"
CCOC(=O)c1c(/N=C/c2c(O)n(-c3ccccc3F)c(=S)[nH]c2=O)sc2c1CCCC2,16.3 µM (active),–
N#CCN1CCN(c2ccc(C(F)(F)F)cc2)CC1,–,2.83% (inactive)
Nc1ccc2c3c(cccc13)-c1ccccc1-2,9.19 µM (active),–
COc1ccc(N2C(=O)NC(=O)/C(=C\c3cn(C)c4ccccc34)C2=O)cc1,–,-1.68% (inactive)
CN1Cc2c(c(C#N)c(N)n(C)c2=S)CC1(C)C,32.6 µM (active),–
CC(C)C[C@H]1C(=O)N2CCC[C@H]2[C@]2(O)O[C@](NC(=O)[C@@H]3C=C4c5cccc6[nH]cc(c56)C[C@H]4N(C)C3)(C(C)C)C(=O)N12,–,-7.73% (inactive)
Cc1cc(N2CCCC2)ccc1C=C(C#N)C#N,–,4.33% (inactive)
COc1cccc2c1C(=O)c1c(O)c3c(c(O)c1C2=O)CC(O)(C(C)=NO)CC3OC1CC(N)C(O)C(C)O1 (stereo not drawn),10.3 µM (active),–
